# Screening data (PubChem BioAssay)
# The list is not random: actives were taken first. Their share in the collection is about 7.9%.
# MCF10A rereplic: A quantitative high throughput screen for small molecules that induce DNA re-replication in MCF 10a normal breast cells; MCF 10A DNA re-replication, Hoechst nuclear intensity, 48 h; Potency, µM (series often up to 46.1 µM), actives largely listed as activators; hit rate 2.9% among 350,000; further: nearly all actives have a fitted effect of over 50% in size
# KB-V1 MDR tox: qHTS assay for MDR1-selective chemotherapeutics: Primary screen using the drug-selected MDR subline cells KB-V1; KB-V1 MDR cells viability, CellTiter-Glo, 72 h; Potency, µM (top dose mostly 46.1 µM), most hits filed as cytotoxic; hit rate 3.4% among 400,000; further: nearly all actives have a fitted effect of over 60% in size
#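 Cells of the MDR subline KB-V1 are plated, dosed with compound at multiple concentrations, and incubated 72 h at 37 degrees C; CellTiter-Glo is then added and luminescence read after 10 min.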
# KB-3-1 cytotox: qHTS assay for MDR1-selective chemotherapeutics: Primary screen using the parental adenocarcinoma cell KB-3-1 | KB-3-1 viability, CellTiter-Glo ATP luminescence, 72 h | Potency, µM (doses to about 46.1 µM), usual class: cytotoxic | hit rate 1.4% among 400,000 | AID 1347075, 2019; further: nearly all actives have a fitted effect of over 60% in size
#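 Cytotoxicity in the drug-sensitive parental line KB-3-1 was scored as loss of CellTiter-Glo luminescence following 72 h incubation with compound. Values come from curve fitting of normalized concentration-response data.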
# HT1080 IDH1KD tx: qHTS for induction of synthetic lethality in tumor cells producing 2HG: qHTS for the HT-1080-IDH1KD cell line. hit rate 2% among 360,000. HT-1080 IDH1 knockdown viability, ATP luminescence, 48 h. AID 686971, 2013. Potency, µM (titrated, usually from 46.1 µM), hits mostly cytotoxic
#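 Using the IDH1-knockdown HT-1080 line run in the same batch and compound series as the NT line, viability after 48 h at 37 °C was determined by CellTiter-Glo luminescence and expressed as % activity.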
# SW480 rereplic: A quantitative high throughput screen for small molecules that induce DNA re-replication in SW480 colon adenocarcinoma cells; SW480 DNA re-replication, Hoechst DNA content imaging, 48 h; Potency, µM (doses to about 46.1 µM), most hits filed as activators; hit rate 1.8% among 340,000; AID 624297, 2012; further: nearly all actives have a fitted effect of over 55% in size
#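 Per well, 250 cells were exposed to pinned compound for 48 hr. Nuclear DNA was visualised with Hoechst (40 min, 37 C) and total object intensity recorded by fluorescence scanning.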
# HT1080NT lethal: qHTS for induction of synthetic lethality in tumor cells producing 2HG: qHTS for the HT-1080-NT fibrosarcoma cell line. HT-1080-NT fibrosarcoma viability, CellTiter-Glo ATP luminescence, 48 h. Potency, µM (titrated, usually from 46.1 µM), most hits filed as cytotoxic. hit rate 1.6% among 360,000;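 further: NT is the 2HG producing partner of a matched IDH1 knockdown line; nearly all actives have a fitted effect of over 55% in size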
#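 750 cells/well, RPMI + 5% FBS; 2 h settle, compound pin-transfer, 48 h at 37 degrees C. CellTiter-Glo 10 min RT, luminescence. Normalized to DMSO and media-only wells.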
# A number is an active result; . = inactive; ? = inconclusive; / = no result given; [ ] = another dose, or the depositor's remark. The call rests on the fitted dose curve; in most records, active means well fitted curve in the direction sought with a large enough effect; inconclusive means small, poorly fitted or top-dose-only effect, or another doubt; inactive means no such curve, though single readings can be large; an effect the other way counts as inactive or inconclusive.
SMILES,MCF10A rereplic,KB-V1 MDR tox,KB-3-1 cytotox,HT1080 IDH1KD tx,SW480 rereplic,HT1080NT lethal
Cc1ccc(-c2cc(-c3ccccc3)c3c(N)c(S(C)(=O)=O)sc3n2)cc1,?,?,?,.,12µM,?
CCC1(C)Cc2c(sc3nnn(CC(=O)Nc4ccccc4)c(=O)c23)CO1 (centres undefined),.,7.31µM,.,.,.,.
CCOC(=O)c1sc(NC(=O)c2cc(-c3ccc(C)cc3)nc3ccccc23)c(C#N)c1C,?,3.26µM,?,?,.,16.4µM
COCn1c(-c2cccc(Br)c2)nc2ccccc21,.,18µM,.,?,.,?
Cc1nc(SCC(=O)NCc2ccco2)c2c3c(sc2n1)CCCC3,?,?,?,?,.,.
Brc1ccc(CSc2nnc(-c3cnccn3)n2Cc2ccco2)cc1,?,9.2µM,?,.,.,.
Cc1ccc(-n2ncc(C(=O)Nc3ccc(Cl)cc3)c2C2CCNCC2)cc1C,.,.,.,?,.,21µM
O=C(N1CCOCC1)N1CCCC(c2nc(-c3cccs3)no2)C1 (centres undefined),.,14.6µM,.,.,.,.
COc1cccc(CN2C(=O)C(C)N(C(=O)c3c(F)cccc3F)c3ccccc32)c1 (centres undefined),?,.,?,.,.,?
O=C(c1cccn1-c1nnc(N2CCCC2)s1)N1CCN(c2ccc(F)cc2)CC1,/,.,.,/,/,/
CCCCCCC(=O)Nc1ccc(C(=O)N/N=C/c2cccnc2)cc1,.,.,?,8.2µM,.,23µM
CC(C)Oc1ccc(C(=O)CCN2CCOCC2)cc1,?,?,.,.,?,.
O=C(c1ccccc1)N1CCN(CC2CC=CCC2)CC1 (centres undefined),.[0.0737 µM],.,.,.,.,.
COc1cccc(NC(=O)c2nnn(Cc3ccc(OC)c(Br)c3)c2N)c1,/,.,.,/,/,/
CC(C)Oc1cccc(-c2ccnc(N3CCC(C(N)=O)CC3)n2)c1,/,.,.,/,/,/
COc1ccc(NC(=O)C(NS(=O)(=O)c2cccc3nsnc23)C(C)C)cc1 (centres undefined),/,.,.,/,/,/
COc1cc2c(cc1OC)C(C1C(=O)CC(C)(C)CC1=O)N(C(=O)CCl)CC2 (centres undefined),.,.,.,.,.,.
CCc1nc2c(OCCC3CCCCC3)cccn2c1N(C)C(=O)C(C)C,/,.,.,?,/,?
COc1cc(/C=c2\s/c(=C\C(=O)C(C)(C)C)[nH]c2=O)cc(OC)c1OC,18.4µM,?,.,.,4.11µM,.
Cc1cc(NCc2ccccc2)n2ncc(-c3ccccc3)c2n1,18µM,.,?,.,?,.
O=C1C(=O)c2ccccc2C(O)=C1c1cccc([N+](=O)[O-])c1,.,?,?,?,23µM,.
CC/C(=N\NC(=O)c1c(-c2ccccc2)noc1C)c1ccc(C)o1,.,13µM,.,.,.,.
COC(=O)c1ccc(/C=C(\C#N)c2ccccn2)cc1,?,.,?,.,.,.
CC1=C(c2ccc(F)cc2)S(=O)(=O)N=C1N1CCC(C(=O)NCCc2ccco2)CC1,/,.,.,/,/,/
CCOC(=O)C1CCCN(S(=O)(=O)c2ccc3[nH]c(=O)oc3c2)C1 (centres undefined),/,.,.,/,/,/
SMILES,MCF10A rereplic,KB-V1 MDR tox,KB-3-1 cytotox,HT1080 IDH1KD tx,SW480 rereplic,HT1080NT lethal
CCSc1nnc(NC(=O)c2nc(-c3ccccc3)n(-c3ccccc3)n2)s1,10.3µM,?,.,.,.,?
C/C(CC(=O)Nc1ccc(Cl)c(C(F)(F)F)c1)=N\NC(=O)c1ccccc1O,?,18µM,?,?,.,?
COc1ccc(C(=O)NC2CCCc3c2cnn3-c2cc(F)cc(F)c2)c(OC)c1OC (centres undefined),?,18µM,?,?,.,?
Cc1cc(N2CCOCC2)ccc1/C=C1\NC(=O)N(Cc2ccccc2)C1=O,?,.,.,.,.,.
Cc1cc2nc(C3CCN(Cc4nnnn4Cc4ccccc4)CC3)[nH]c2cc1C,.,?,?,?,.,2.51µM
CCOc1ccc(CC(=O)NCCc2csc(-c3ccc(C(F)(F)F)cc3)n2)cc1,/,?,.,/,/,/
CCCN(CCC)CCNC(=O)C1CCCN(S(=O)(=O)c2cccc3nsnc23)C1 (centres undefined),/,.,.,/,/,/
CN(/N=C\c1ccc(O)c(O)c1)c1nc(-c2ccccc2)cc(-c2ccccc2)n1,?,?,.,?,18µM,?
CNC(=O)c1cc2c(n(-c3ccc(C)cc3)c1=O)CC(C)(C)CC2=O,/,.,.,/,/,/
Cc1ccc(CNC(=O)c2cc3c(=O)n4cccc(C)c4nc3s2)cc1,/,.,.,/,/,/
COc1ccc(CCN(Cc2cccs2)S(=O)(=O)c2ccc(-n3cnnn3)c(OC)c2)cc1OC,.,2.6µM,.,.,.,?
COc1cc(C2c3c(oc4ccc(F)cc4c3=O)C(=O)N2Cc2ccc3c(c2)OCO3)ccc1O (centres undefined),/,.,.,/,/,/
CCCn1c(C(O)c2ccc3c(c2)OCO3)nc2ccccc21 (centres undefined),?,.,.,.[9.24 µM],14.6µM,.
COc1cc2oc(=O)c(CC(=O)NCc3ccc(OC)c(OC)c3)c(C)c2cc1Cl,/,.,.,/,/,/
Cc1cccc(NC(=O)CN2C(=O)N/C(=C\c3ccc(-c4cccc(C(=O)O)c4)o3)C2=O)c1,16µM,.,.,.,18µM,.
Cn1c(=O)c2c(nc(NCCCCO)n2Cc2ccccc2Cl)n(C)c1=O,/,.,.,/,/,/
O=C(c1ccc(Oc2ccc([N+](=O)[O-])cc2)cc1)N1CCCCCC1,.,.,?,?,.,.
CCn1c(C)cc2c(c1=O)C(c1ccccc1)C(C(=O)OC)=C(N)O2 (centres undefined),16µM,.,.,?,.,.[9.24 µM]
CCc1c(C)sc2c1CCN(C(=O)Nc1ccccc1C(F)(F)F)C2c1ccccc1 (centres undefined),/,.,.,/,/,/
Cc1ccc(S(=O)(=O)N(C)Cc2ccc(C(=O)N/N=C/c3ccc(OC(F)F)cc3)cc2)cc1,?,16µM,.,.,.,.
COc1cc(/C=C(\C#N)c2ccccn2)ccc1OCC(=O)Nc1cccc(C(F)(F)F)c1,?,.,.,.,.,.
CC(C)COC(=O)N1CCCCC1c1cc(C(=O)Nc2ccccc2)no1 (centres undefined),/,.,.,.,/,.
FC(F)(F)c1nnc2c(Sc3ccccc3)nc3ccc(Cl)cc3n12,11.6µM,?,?,.,?,9.2µM
Cc1cc(C)c(C#N)c(SCc2nc3ccccc3[nH]2)n1,13µM,.,.,.,18µM,.
CCOc1cccc(/C=N/NC(=O)c2cccnc2)c1O,.,?,.,5.17µM,.,?
CCC(CC)C(=O)Nc1cccc(C(=O)c2ccccc2)c1,.,9.2µM,.,.,.,.
